Screening results deposited in PubChem BioAssay by National Center for Advancing Translational Sciences (NCATS).
D1 ag: human D1 receptor agonism. HEK293 T-REx D1 cells, calcium flux, agonist mode. P21728. activation, % at 2 µM. hit rate 1% among 360,000; note: 0% is about no effect
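Agonism was scored from calcium flux recorded over 180 s (1 read/s) after pintool compound addition, following a 10-cycle baseline. Cells were inducible force-coupled HEK293 TREx D1, plated overnight at 30 C and loaded with no-wash calcium dye.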
TRHR agonist: agonists of human TRH receptor; P34981; TRHR cells, calcium flux fluo-8, FDSS agonist mode; activation, % at 2 µM; hit rate 0.18% among 360,000; AID 493084; note: 0% is about no effect
Target sequence (P34981 whole entry, looked up): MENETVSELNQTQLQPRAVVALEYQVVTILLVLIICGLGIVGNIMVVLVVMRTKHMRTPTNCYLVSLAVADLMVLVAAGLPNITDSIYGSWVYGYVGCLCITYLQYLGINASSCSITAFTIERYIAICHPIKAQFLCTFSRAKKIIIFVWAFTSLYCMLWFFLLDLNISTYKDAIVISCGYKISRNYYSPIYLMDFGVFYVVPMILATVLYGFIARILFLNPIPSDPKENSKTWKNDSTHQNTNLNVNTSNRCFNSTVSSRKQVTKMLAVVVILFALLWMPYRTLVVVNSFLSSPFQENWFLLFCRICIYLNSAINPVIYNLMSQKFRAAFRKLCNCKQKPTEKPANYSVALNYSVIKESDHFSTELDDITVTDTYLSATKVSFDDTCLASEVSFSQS
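Steps: seed TRHR cells overnight; add fluo-8 no-wash Ca dye, RT 30 min–1.5 h; record 10 s baseline; pin-transfer compounds; monitor fluorescence 1 cycle/s for the agonist window. Calcium increases flag candidate agonists.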
TRHR enhancer: TRH receptor (human) allosteric enhancement. TRHR cells, fluo-8 calcium fluorescence, EC20 TRH enhancement. hit rate 0.66% among 360,000. enhancement, % at 2 µM. P34981; in the data active = enhancement above about 30%; note: 0% is about no effect
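Enhancer read-out: after compound pinning and an initial kinetic agonist-mode read, an EC20 of TRH (10 nM final) was injected and fluo-8 calcium signal (Ex 480/Em 530) followed at 1 s/cycle for 100 cycles in TRHR-expressing cells.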
D1 antag: blocks dopamine activation of the human D1 receptor | activity change, negative = inhibition, % at 10 µM | hit rate 3.2% among 360,000 | HEK293 TREx D1 cells, calcium flux, dopamine EC80; active compounds read low | P21728 | AID 504652; in the data active = activity change below about -30%; note: % is set by controls: 0 for no effect and ±100 for the full control effect
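Allosteric or orthosteric antagonism assessed as attenuation of the calcium response to EC80 dopamine, added 180 s after compound, in induced HEK293 Trex D1 cells loaded with no-wash calcium dye.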
D1 PAM: enhances dopamine response at the human D1 receptor; P21728; HEK293 TREx D1 cells, calcium flux, dopamine EC20 potentiation; potentiation, % at 10 µM; hit rate 0.036% among 360,000; AID 504651; in the data active = potentiation above about 30%; note: 0% is about no effect
The depositor's hits bear a star; · = no result shown; ! = repeats disagree. Most compounds without a hit are left out; they make up all but 4.7% or so of the library. Cut-off read from the data, not from the text of the source, unless noted: active = activation above about 30%; inactive = the rest.

SMILES	D1 ag	TRHR agonist	TRHR enhancer	D1 antag	D1 PAM
Cc1cc(C)c2c(=O)cc(C(=O)Nc3sc4c(c3C(=O)NCc3ccccc3)CCCC4)oc2c1	-1	1	20	-86*	3
CC1CC(C)CN(CCCNC(=O)c2cc3c(=O)[nH]c4ccccc4c3n2C)C1 (stereo not given)	1	0	-2	7	-3
CCOc1ccccc1CNC(=O)c1ccc(-c2nc(CSc3ccc(C)cc3)c(C)o2)cc1	14	1	-1	6	-2
CN(C)c1ccc(Nc2ncnc3sc4c(c23)CCCC4)cc1	0	-1	0	2	-1
CCN(CC)CCn1c(=N)n(CCOc2ccccc2Cl)c2ccccc21	53*	-1	5	-7	-2
COCCNC(=O)C1CCN(C(=O)c2cc3sccc3n2Cc2ccc(Cl)cc2)CC1	15	2	-4	-24	-5
CC1=NN(c2ccccc2)C(=O)C1	4	0	6	3	2
CC(C)N1CCN(c2ccc(OC[C@H]3CO[C@](Cn4cncn4)(c4ccc(Cl)cc4Cl)O3)cc2)CC1	62*	-1	0	-44*	2
COc1ccc(N2CCN(CCCNC(=O)c3cnn(-c4ccc(F)cc4)c3-n3cccc3)CC2)cc1	41*	-1	1	-17	-1
COC(=O)c1ccc(NC(=O)Cn2nc(C)c3ccccc3c2=O)cc1	12	0	0	-9	0
Cc1[nH]c2ccc(-c3n[nH]c(=S)n3Cc3ccccc3)cc2c1C	7	2	4	-32*	-6
CC(=O)N1N=C(c2ccc(Cl)cc2)OC1(C)C	0	0	34*	16	4
COc1cccc(NC(=O)c2oc3ccccc3c2NC(=O)c2ccc(OC(C)C)cc2)c1	50*	1	-5	-16	-1
CCN(C(=O)COC(=O)c1c(C)noc1C)C1CCS(=O)(=O)C1 (stereo not given)	3	1	-1	-9	4
Cc1cc2c(s1)c1cnn(Cc3cc(Cl)ccc3F)c(=O)c1n2C	0	-1	-1	-12	0
COc1ccc(Cn2c(=O)[nH]c3cc(C(=O)N4CCN(Cc5ccccc5)CC4)ccc3c2=O)cc1	4	0	-1	-12	-4
O=C(NCc1ccco1)C1CCN(C(=O)c2cc3sccc3n2Cc2ccc(Cl)cc2)CC1	5	1	-4	5	-1
Cc1ccc(/C=C/C(=O)c2ccccc2O)cc1	1	0	1	-5	1
C=CCc1ccccc1OCC(O)CN1CCN(c2ccccc2)CC1 (stereo not given)	-3	-2	5	-39*	0
CCN1C(c2ccc(F)cc2)=CS/C1=C(\C#N)c1nnc2n1-c1ccccc1SC2	0	-1	-4	-35*	-10
CCN(CCCNC(=O)CN1N=C(c2ccc(OC)cc2)CCC1=O)c1cccc(C)c1	0	-1	-6	-40*	-4
CCCCN(C)CCCNC(=O)C1CCN(c2nc3ccc(CC)cc3s2)CC1	84*	3	-1	-53*	3
CC(=O)Oc1cccc(N2C(=O)c3cccc4c([N+](=O)[O-])ccc(c34)C2=O)c1	3	5	-5	-54*	-9
C/C(=N\NC(=O)c1ccco1)c1ccc(NC(=O)c2ccccc2)cc1	4	0	1	-33*	-7
COc1cc(OC)c(NC(=O)Cn2cnc3nc4c(cc3c2=O)CCCC4)cc1Cl	-2	0	2	-8	2
SMILES	D1 ag	TRHR agonist	TRHR enhancer	D1 antag	D1 PAM
Cc1ccc(S(=O)(=O)/N=C2/NC(=O)/C(=C\c3cc(Br)cc(Br)c3O)S2)cc1	276*	118*	6	-52*	11
COCCCNC(=O)c1ccc(-n2nc(C(F)(F)F)cc2-c2cccs2)cc1	11	-1	0	-2	-7
OC(CN1CCN(c2cccc(Cl)c2)CC1)c1ccc(F)cc1 (stereo not given)	5	-1	-2	-21	-11
Cc1ccc2nc(COc3ccccc3NC(=O)COc3ccccc3Cl)cc(=O)n2c1	1	1	5	-5	-2
Cc1ccc(C)n1-c1c(C(=O)NCC(C)c2ccccc2)sc2ncccc12 (stereo not given)	5	0	-1	7	0
CN1/C(=C\C(=O)COC(=O)c2ccccc2O)C(C)(C)c2ccccc21	7	0	0	-5	-5
COc1ccc([N+](=O)[O-])cc1NC(=O)c1ccccc1SC	1	-2	6	-43*	-5
Nc1c(S(=O)(=O)c2cccc(Cl)c2)c2nc3ccccc3nc2n1/N=C/c1ccc(O)c(O)c1	1	1	1	-34*	-5
COc1ccc(Cl)cc1NC(=O)Cn1cc2c(n1)CCC(C)C2 (stereo not given)	5	0	0	21	1
CC(C)(C)OC(=O)NCCc1nnc(SCc2ccccc2)o1	1	0	-3	8	9
CN(CC(=O)Nc1ccccc1C(F)(F)F)C(=O)c1ccc2c(=O)n3c(nc2c1)CCC3	3	0	6	-32*	-5
O=C(NCc1ccc2c(c1)CCN2C(=O)c1ccc(F)cc1)c1cc2ccccc2[nH]1	1	0	0	4	-4
Cc1cccc(OC(=O)c2cc(-c3ccc4c(c3)OCCO4)on2)c1C	17	2	-3	-17	-2
COc1ccc(C(=O)N[C@H](C(=O)NCc2ccco2)C(C)C)cc1	2	0	-4	8	0
CCOC(=O)/C(C#N)=C\C=C1C=CN(C)C=C1	45*	19	0	-20	-3
N#CN/C(=N\S(=O)(=O)c1ccccc1)c1ccccc1	4	1	37*	-1	-1
CCN(CC)CC1C(=O)N(c2ccc(OC)cc2)C1c1ccccc1 (stereo not given)	8	3	-5	-39*	-5
CN1CCN(S(=O)(=O)c2cccc(C(=O)N(C)Cc3cccs3)c2)CC1	3	-1	-6	-46*	·
Cc1ccccc1CSc1nnc2[nH]c(=O)cc(-c3ccccc3)n12	-1	0	0	·	-3
COc1ccc2oc(=O)c(-c3nc(-c4cc(OC)c(OC)c(OC)c4)no3)cc2c1	2	0	31*	-4	3
COc1cccc(-c2nn(C)c3sc(C(=O)N4CCN(c5cccc(C)c5)C(C)C4)cc23)c1 (stereo not given)	2	0	5	10	0
